Where “and” joins values, the source holds several entries; their conditions need not be identical. Identical values can stand only once. Counter-ions that a name gives are not always drawn. A number with no mark means an inactive call.
System: Plasmodium falciparum NF54/iGP1_RE9H ulg8 stage V gametocytes
Assay: gametocyte viability (luciferase signal relative to DMSO control) (% of DMSO control); higher = less gametocytocidal activity, active = 50 or less
Details: exposure time: 72 h
Summary of the method: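 Gametocyte viability is reported relative to the average of DMSO vehicle wells on the same plate. The assay used day-12 stage V NF54/iGP1_RE9Hulg8 gametocytes at ~2.5% gametocytemia and 3% hematocrit, in 0.5% Albumax II medium, added to 96-well plates of compounds spotted in nanolitre volumes for final 10 µM or 1 µM, one well each. After 72 h at 37 °C, 90 µl was mixed with 10 µl D-luciferin (30 mg/ml), and luminescence was recorded with an IVIS Lumina II.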

Row | SMILES | gametocyte viability (concentration: 1 µM) | gametocyte viability (concentration: 10 µM)
1 | Cc1ccc(NC(=O)c2ccc(CN3CCN(C)CC3)cc2)cc1Nc1nc(-c2cccnc2)cs1 [Masitinib (AB1010)] | 104 | 80.3
2 | Nc1nc(N)c2nc(-c3cccc(O)c3)c(-c3cccc(O)c3)nc2n1 | 110 | 109
3 | COCc1cc(O)c(O)c(O)c1-c1c(COC)cc(O)c(O)c1O | 104 | 92.3
4 | O=C(O)c1ccc2c(c1)nc(Nc1cccc(Cl)c1)c1ccncc12 | 101 | 107
5 | Cc1nc(N)sc1-c1ccnc(Nc2ccc(N3CCOCC3)cc2)n1 | 107 | 108
6 | O=P(O)(O)C(O)c1ccc2ccccc2c1 (stereo not drawn) [Hydroxy-2-naphthalenylmethylphosphonic acid] | 95.7 | 90.5
7 | O=c1cc(N2CCOCC2)oc2c(-c3cccc4c3sc3ccccc34)cccc12 | 106 | 105
8 | O=C(Nc1ccc(OC(F)(F)F)cc1)c1sccc1NCc1ccnc2ccccc12 | 96.9 | 86.6
9 | O=C1NC(=O)/C(=C\c2ccc3nccnc3c2)S1 | 94.4 | 101
10 | CCOc1ccn(-c2ccc(F)cc2)c(=O)c1C(=O)Nc1ccc(Oc2ccnc(N)c2Cl)c(F)c1 | 95.8 | 92.2
11 | O=C(Nc1cccc(Cl)c1)Nc1ncc(CCNc2ncnc3ccsc23)s1 | 110 | 120
12 | CC(C)n1nc(-c2cc3cc(O)ccc3[nH]2)c2c(N)ncnc21 | 105 | 103
13 | CO[C@H]1C[C@@H]2CC[C@@H](C)[C@@](O)(O2)C(=O)C(=O)N2CCCC[C@H]2C(=O)O[C@H]([C@H](C)C[C@@H]2CC[C@@H](OC(=O)C(C)(CO)CO)[C@H](OC)C2)CC(=O)[C@H](C)/C=C(\C)[C@@H](O)[C@@H](OC)C(=O)[C@H](C)C[C@H](C)/C=C/C=C/C=C/1C [Temsirolimus (Torisel)] | 93.9 | 88.4
14 | COC(=O)Nc1ccc(-c2nc(N3CCOCC3)c3cnn(C4CCN(C(=O)OC)CC4)c3n2)cc1 | 97.3 | 97.2
15 | Cc1ncc(-c2ccnc(Nc3ccc(S(C)(=O)=O)cc3)n2)n1C(C)C | 115 | 119
16 | Cc1[nH]c(/C=C2\C(=O)Nc3ccc(S(=O)(=O)N(C)c4cccc(Cl)c4)cc32)c(C)c1C(=O)N1CCN(C)CC1 | 107 | 92.8
17 | O=C(O)c1cc(NCc2cc(O)ccc2O)ccc1O [2-Hydroxy-5-(2,5-dihydroxybenzylamino)benzoic acid] | 103 | 109
18 | CNC(=O)c1cc(Oc2ccc(NC(=O)Nc3cc(C(C)(C)C)nn3-c3ccc4ncccc4c3)c(F)c2)ccn1 [DCC-2036 (Rebastinib)] | 103 | 107
19 | O=C(NOC[C@H](O)CO)c1ccc(F)c(F)c1Nc1ccc(I)cc1F | 114 | 110
20 | O=S(=O)(NCCNC/C=C/c1ccc(Br)cc1)c1cccc2cnccc12 | 99 | 93.1

Row | SMILES | gametocyte viability (concentration: 1 µM) | gametocyte viability (concentration: 10 µM)
21 | COc1cc2nccc(Oc3ccc(NC(=O)Nc4cc(C)on4)c(Cl)c3)c2cc1OC [Tivozanib (AV-951)] | 94 | 99.8
22 | COC(=O)c1ccc2c(C(=Nc3ccc(N(C)C(=O)CN4CCN(C)CC4)cc3)c3ccccc3)c(O)[nH]c2c1 [BIBF1120 (Vargatef)] | 96 | 108
23 | Cc1ccc(NC(=O)c2ccc(CN3CCN(C)CC3)cc2)cc1Nc1nccc(-c2cccnc2)n1 [Imatinib Mesylate] | 108 | 111
24 | Cc1ccc(C(=O)Nc2cccc(C(F)(F)F)c2)cc1Nc1nc(-c2cccnc2)nc2c1cnn2C | 100 | 98.7
25 | CC(C)c1cnn2c(NCc3ccccc3)cc(NCCCCCCN)nc12 | 102 | 86.5
26 | C[C@@H]1CN(CC(=O)Nc2ccc3c(c2)Cc2cccc(-c4cc(=O)cc(N5CCOCC5)o4)c2S3)C[C@H](C)O1 | 86 | 68
27 | COC(=O)Nc1ccc(-c2nc(N3CCOCC3)c3cnn(C4CCN(Cc5cccnc5)CC4)c3n2)cc1 | 115 | 117
28 | Cn1c(Nc2ccc(C(F)(F)F)cc2)nc2cc(Oc3ccnc(-c4ncc(C(F)(F)F)[nH]4)c3)ccc21 | 103 | 104
29 | COc1cc(Nc2ncc3c(n2)-c2ccc(Cl)cc2C(c2c(F)cccc2OC)=NC3)ccc1C(=O)O [MLN8237 (Alisertib)] | 95 | 94.6
30 | Cn1cc(-c2ccc3nnc(C(F)(F)c4ccc5ncccc5c4)n3n2)cn1 | 98.2 | 118
31 | CN(C)CCCn1cc(C2=C(c3c[nH]c4ccccc34)C(=O)NC2=O)c2ccccc21 | 92.7 | 115
32 | COc1cc2c(Oc3ccc4[nH]c(C)cc4c3F)ncnc2cc1OCCCN1CCCC1 [Cediranib (AZD2171)] | 88.6 | 90.7
33 | FC(F)c1nc2ccccc2n1-c1nc(N2CCOCC2)nc(N2CCOCC2)n1 | 98.5 | 108
34 | Cc1cc(=O)c2c(O)c3c(O)cc(O)c4c5c(O)cc(O)c6c(O)c7c(=O)cc(C)c8c1c2c(c34)c(c65)c78 [Hypericin] | 103 | 100
35 | NC(=O)Nc1cc(-c2cccc(F)c2)sc1C(=O)N[C@H]1CCCNC1 | 116 | 92.3
36 | Cc1cc(C(=O)NOCCO)c(Nc2ccc(I)cc2F)n(C)c1=O | 90.8 | 92.8
37 | O=S(=O)(c1cccc2c(I)cccc12)N1CCCNCC1 | 102 | 94.1
38 | CC(=O)c1c(C)c2cnc(Nc3ccc(N4CCNCC4)cn3)nc2n(C2CCCC2)c1=O | 98 | 103
39 | N#CC(=C(/N)Sc1ccccc1N)/C(C#N)=C(/N)Sc1ccccc1N | 100 | 103
40 | CO[C@H]1C[C@@H]2CC[C@@H](C)[C@@](O)(O2)C(=O)C(=O)N2CCCC[C@H]2C(=O)O[C@H]([C@H](C)C[C@@H]2CC[C@@H](OCCO)[C@H](OC)C2)CC(=O)[C@H](C)/C=C(\C)[C@@H](O)[C@@H](OC)C(=O)[C@H](C)C[C@H](C)/C=C/C=C/C=C/1C [Everolimus (RAD001)] | 91 | 94.2

Row | SMILES | gametocyte viability (concentration: 1 µM) | gametocyte viability (concentration: 10 µM)
41 | C=CC(=O)Nc1cccc(Sc2nc(Nc3ccc(N4CCN(C)CC4)cc3)ncc2Cl)c1 | 87.2 | 72.7
42 | COc1ccc(S(=O)(=O)N(CCO)c2ccccc2CN(C)CC=Cc2ccc(Cl)cc2)cc1 | 112 | 102
43 | O=c1cc(-c2ccc(O)cc2)oc2cc(O)cc(O)c12 [Apigenin] | 101 | 65.3
44 | CC(C)c1cnc(NC(=O)Cc2ccccc2)s1 | 94.5 | 92
45 | N#C/C(=C\c1ccc(O)c(O)c1)C(=O)NCc1ccccc1 | 98.4 | 95.8
46 | C=CC(=O)N1CCC[C@@H](n2nc(-c3ccc(Oc4ccccc4)cc3)c3c(N)ncnc32)C1 | 106 | 104
47 | c1ccc2c(-c3cnn4cc(-c5ccc(N6CCNCC6)cc5)cnc34)ccnc2c1 | 106 | 73.3
48 | CO[C@H]1C[C@@H]2CC[C@@H](C)[C@@](O)(O2)C(=O)C(=O)N2CCCC[C@H]2C(=O)O[C@H]([C@H](C)C[C@@H]2CC[C@@H](OP(C)(C)=O)[C@H](OC)C2)CC(=O)[C@H](C)/C=C(\C)[C@@H](O)[C@@H](OC)C(=O)[C@H](C)C[C@H](C)/C=C/C=C/C=C/1C [Deforolimus (Ridaforolimus)] | 90.2 | 86.2
49 | CCCCCCCCCCCCC/C=C/[C@@H](O)[C@@H](N)CO [D-erythro-Sphingosine] | 113 | 119
50 | C[C@@H](N)[C@H]1CC[C@H](C(=O)Nc2ccncc2)CC1 | 107 and 110 | 107 and 111
51 | CN(c1ncccc1CNc1nc(Nc2ccc3c(c2)CC(=O)N3)ncc1C(F)(F)F)S(C)(=O)=O | 117 | 112
52 | N#CC1(c2ccc(NC(=O)c3cccnc3NCc3ccncc3)cc2)CCCC1 [Apatinib (YN968D1)] | 96 | 95.4
53 | Cn1cnc2nc(NCCO)nc(NCc3ccccc3)c21 [Iso-olomoucine] | 95 | 102
54 | CC(=O)Nc1cccc(-n2c(=O)n(C3CC3)c(=O)c3c(Nc4ccc(I)cc4F)n(C)c(=O)c(C)c32)c1 | 102 | 82.7
55 | Cc1cc(Nc2nc(N[C@@H](C)c3ccc(F)cc3)c(C#N)cc2F)n[nH]1 | 97.5 | 99.6
56 | N#C/C(=C\c1cc(Cl)cc(Cl)c1)c1cccnc1 | 98.1 | 101
57 | O=c1c(O)c(-c2ccc(O)c(O)c2)oc2cc(O)cc(O)c12 [Quercetin·2H2O] | 102 | 95.8
58 | Nc1nccc(Oc2ccc(NC(=O)c3c[nH]cc(-c4ccc(F)cc4)c3=O)cc2F)c1Cl | 102 | 114
59 | C=CC(=O)Nc1cccc(Oc2nc(Nc3ccc(N4CCN(C)CC4)cc3)ncc2Cl)c1 | 103 | 72.5

Source: the supplement of paper PMC12297408
